Reference: PMC4336329 (PLoS ONE, 2015)
The campaign covered roughly 310,000 compounds. About 14,000 (4.5%) showed an effect of 50% or more. Effects have a minus sign here. The list comes from a sample in which strong results are over-represented; it also holds similar structures and randomly drawn compounds.

target: human ether-à-go-go-related gene (hERG) potassium channel (human, UniProt Q12809); experiment: primary screen, population patch clamp on CHO cells stably expressing hERG; higher = less effect of the substance
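Further: peak tail current of the secondary pulse compared with the same well before compound.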

Chain of human ether-à-go-go-related gene (hERG) potassium channel (Q12809 whole entry, looked up): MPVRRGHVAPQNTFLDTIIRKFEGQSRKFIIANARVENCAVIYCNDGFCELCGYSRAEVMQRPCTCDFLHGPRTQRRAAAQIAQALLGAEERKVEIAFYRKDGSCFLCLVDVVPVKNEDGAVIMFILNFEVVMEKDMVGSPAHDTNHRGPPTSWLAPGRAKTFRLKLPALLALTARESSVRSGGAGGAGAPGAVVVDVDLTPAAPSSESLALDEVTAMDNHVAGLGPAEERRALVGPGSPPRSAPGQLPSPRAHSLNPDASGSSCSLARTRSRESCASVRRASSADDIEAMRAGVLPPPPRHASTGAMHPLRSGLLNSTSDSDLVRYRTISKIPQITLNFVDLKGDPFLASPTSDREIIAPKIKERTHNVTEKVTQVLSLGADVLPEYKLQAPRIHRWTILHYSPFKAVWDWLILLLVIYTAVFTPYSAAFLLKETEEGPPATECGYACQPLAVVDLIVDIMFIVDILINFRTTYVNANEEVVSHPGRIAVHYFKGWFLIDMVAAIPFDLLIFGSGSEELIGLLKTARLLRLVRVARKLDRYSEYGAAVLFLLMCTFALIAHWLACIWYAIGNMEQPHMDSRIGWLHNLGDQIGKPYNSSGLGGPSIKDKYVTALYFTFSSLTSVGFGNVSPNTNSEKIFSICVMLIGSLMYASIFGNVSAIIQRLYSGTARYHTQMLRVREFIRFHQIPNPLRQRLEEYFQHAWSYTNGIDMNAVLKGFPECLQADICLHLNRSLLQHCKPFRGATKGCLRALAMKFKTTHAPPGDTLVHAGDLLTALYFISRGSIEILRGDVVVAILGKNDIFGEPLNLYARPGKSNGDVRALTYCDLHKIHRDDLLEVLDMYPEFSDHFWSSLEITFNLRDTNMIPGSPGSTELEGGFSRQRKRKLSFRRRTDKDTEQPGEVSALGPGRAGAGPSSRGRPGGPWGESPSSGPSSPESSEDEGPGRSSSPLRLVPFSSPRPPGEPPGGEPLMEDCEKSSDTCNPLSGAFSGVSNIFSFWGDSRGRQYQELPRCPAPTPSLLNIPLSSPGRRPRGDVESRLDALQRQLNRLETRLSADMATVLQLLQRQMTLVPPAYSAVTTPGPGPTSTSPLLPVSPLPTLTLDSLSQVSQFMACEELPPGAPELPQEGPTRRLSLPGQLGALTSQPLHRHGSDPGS

Going from `CCc1ccc(NS(=O)(=O)c2ccc3oc(=O)ccc3c2)cc1` to `COc1ccc(OC)c(NS(=O)(=O)c2ccc(Br)s2)c1`, the “hERG current change (%, negative = inhibition) at 10uM” value falls from -1.91% to -12.4%.

Compared with `CCOC(=O)C1(Cc2ccc(Cl)cc2)CCN(C(=O)C2CCCO2)CC1` (centres unmarked), `C=CCN1CC(C(=O)N2CCC(Cc3ccc(Cl)cc3)(C(=O)OCC)CC2)CC1=O` (centres unmarked) is lower in “hERG current change (%, negative = inhibition) at 10uM” value: -33.2% for the first, -72.4% for the second.

Going from `CCOC(=O)C1(Cc2ccc(OC)cc2)CCN(C(=O)c2csc(C)n2)CC1` to `CCOC(=O)C1(Cc2ccc(OC)cc2)CCN(C(=O)c2sc(C)nc2C)CC1`, the “hERG current change (%, negative = inhibition) at 10uM” value falls from 2.99% to 1.86%.

Going from `CCOC(=O)C1(Cc2ccc(Cl)cc2)CCN(C(=O)c2cscn2)CC1` to `CCOC(=O)C1(Cc2ccc(Cl)cc2)CCN(C(=O)c2cnc(C)cn2)CC1`, the “hERG current change (%, negative = inhibition) at 10uM” value falls from -37.4% to -57.1%.

First: O=C1CCC(C(=O)N2CCC(CO)(Cc3ccc(Cl)cc3)CC2)=NN1
Second: CCOC(=O)C1(Cc2ccc(Cl)cc2)CCN(C(=O)C2=NNC(=O)CC2)CC1
The “hERG current change (%, negative = inhibition) at 10uM” value of the first is higher: -32.5% for the first, -69.6% for the second.

First: CCOC(=O)C1(Cc2ccc(Cl)cc2)CCN(C(=O)c2ccoc2)CC1
Second: CCOC(=O)C1(Cc2ccc(Cl)cc2)CCN(C(=O)c2sc(C)nc2C)CC1
The “hERG current change (%, negative = inhibition) at 10uM” value of the first is higher: -49.4% for the first, -52.9% for the second.

Going from `CCOC(=O)C1(Cc2ccc(Cl)cc2)CCN(C(=O)c2cc(C)nc(C)n2)CC1` to `CCOC(=O)N1CCN(C(=O)C2CCC(=O)N(Cc3ccc(Cl)cc3)C2)CC1` (centres unmarked), the “hERG current change (%, negative = inhibition) at 10uM” value falls from -38.1% to -40.5%.

First: O=C1CC(NS(=O)(=O)c2cccs2)CN1c1cccc(F)c1 (centres unmarked)
Second: COC(=O)C(C)Sc1nc2c(c(=O)n1-c1ccccc1)SCC2 (centres unmarked)
The “hERG current change (%, negative = inhibition) at 10uM” value of the first is higher: -6.29% for the first, -6.49% for the second.

Compared with `O=C(Nc1ccc(Cl)c(S(=O)(=O)N2CCOCC2)c1)c1ccc2c(c1)OCCO2`, `Cc1ccc(NC(=O)N2CCC(NC(=O)c3ccco3)CC2)cc1` is lower in “hERG current change (%, negative = inhibition) at 10uM” value: 12.6% for the first, 4.55% for the second.

Going from `COc1ccc2c(c1)C1NC(=S)N[C@@](C)(O2)C1C(=O)Nc1ccccc1` (some centres unmarked) to `CCOC(=O)[C@H]1[C@H]2COc3cc(OC)ccc3[C@@H]2N2C(=O)CN(Cc3ccccc3)C(=O)[C@@]12C`, the “hERG current change (%, negative = inhibition) at 10uM” value falls from -3.49% to -8.34%.

Going from `N#CC1=C(N)N(c2ccccc2Sc2ccccc2)C(=O)C1` to `COc1ccc(NC(=O)CN(C)C(=O)c2cn(-c3ccccc3)nc2-c2ccc(OC)cc2)cc1`, the “hERG current change (%, negative = inhibition) at 10uM” value falls from 3.4% to -7.66%.

With `CCCS(=O)(=O)N1CCN(S(=O)(=O)c2ccc(F)cc2)CC1` the “hERG current change (%, negative = inhibition) at 10uM” value was 10.6%.
